Records with an inconclusive call do not appear. Activity calls are given as the source filed them. Calls follow the shape of the dose curve; as a rule, active = well fitted curve in the direction sought with a large enough effect; inconclusive = small, poorly fitted or top-dose-only effect, or another doubt; inactive = no such curve, though single readings can be large; an effect the other way counts as inactive or inconclusive.
Columns and labels:
[1] = system: HACAT; assay: qHTS assay to identify novel small-molecules to repurpose for Merkel cell carcinoma treatment (AID 1296009); conditions: MCC and control cell lines, CellTiter-Glo viability, 72 h; at 44.8 µM (top of the series) unless noted; also: nearly all actives have a fitted effect of over 60% in size
How it was run: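 Cell viability measured by CellTiter-Glo following 72 hr compound treatment at 37 degree celsius, with NPC and MIPE libraries tested in 8- and 11-point concentration series.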

[2] = system: C33A; assay: Primary qHTS to identify gynecologic anti-cancer compounds using libraries of approved drugs and bioactive compounds (AID 1345084); conditions: Gynecologic cancer cell panel viability, ATPlite luminescence, 48 h; series mostly up to 57.5 µM; also: % is scaled to controls: 0 for no effect and ±100 for the full control effect; nearly all actives have a fitted effect of over 55% in size
How it was run: (§1)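 Cytotoxicity screen measuring ATP content by luciferase luminescence. Each compound is applied at five concentrations for 48 h at 37 C with 5% CO2.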

[3] = system: CAOV3; assay: as above; conditions: Gynecologic cancer cell panel viability, ATPlite luminescence, 48 h; series mostly up to 57.5 µM
How it was run: as §1

[4] = system: CASKI; assay: as above; conditions: Gynecologic cancer cell panel viability, ATPlite luminescence, 48 h; series mostly up to 57.5 µM
How it was run: as §1

[5] = system: Es-2; assay: as above; conditions: Gynecologic cancer cell panel viability, ATPlite luminescence, 48 h; series mostly up to 57.5 µM
How it was run: as §1

[6] = system: HeLa; assay: as above; conditions: Gynecologic cancer cell panel viability, ATPlite luminescence, 48 h; series mostly up to 57.5 µM
How it was run: as §1

[7] = system: Hek293T; assay: as above; conditions: Gynecologic cancer cell panel viability, ATPlite luminescence, 48 h, control line for the selectivity index; series mostly up to 57.5 µM
How it was run: as §1

[8] = system: JEG-3; assay: as above; conditions: Gynecologic cancer cell panel viability, ATPlite luminescence, 48 h; series mostly up to 57.5 µM
How it was run: as §1

CC1(C)C(=O)N2c3ccccc3C(O)(CC(C(=O)O)n3cnc4ccccc4c3=O)C2N1O (stereo not drawn)
inactive: outcome [1] inactive [at 17.4 µM] | Potency [2] | Potency [3] | outcome [4] | Potency [5] | Potency [6] | Potency [7] | Potency [8]

C[C@@H]1O[C@@H](O[C@H]2[C@@H]3C=CO[C@@H](O[C@@H]4O[C@H](CO)[C@@H](O)[C@H](O)[C@H]4O)[C@@H]3[C@@]3(CO)O[C@@H]23)[C@H](O)[C@H](OC(=O)/C=C/c2ccc(O)cc2)[C@H]1OC(=O)/C=C/c1ccc(O)cc1
inactive: outcome [1] inactive [at 17.4 µM] | Potency [2] | Potency [3] | outcome [4] | Potency [5] | Potency [6] | Potency [7] | Potency [8]

O=C(Nc1ccc(N2CCC(C(=O)N3CCOCC3)CC2)cc1)c1cnc(Oc2ccccc2)nc1
inactive: outcome [1] | Potency [2] | Potency [3] | outcome [4] | Potency [5] | Potency [6] | Potency [7] | Potency [8]

CC(C)=C1CC2[C@](C)(CC[C@@H](OC(=O)C3(C)OC3C)[C@@]2(C)O)CC1=O (stereo partly drawn)
inactive: outcome [1] | Potency [2] | Potency [3] | outcome [4] | Potency [5] | Potency [6] | Potency [7] | Potency [8]

CC1(C)CC[C@]2(C(=O)O)CC[C@]3(C)C(=CCC4[C@@]5(C)C[C@@H](O)[C@H](O)[C@@](C)(CO)C5CC[C@]43C)C2C1 (stereo partly drawn)
inactive: outcome [1] inactive [at 17.4 µM] | Potency [2] | Potency [3] | outcome [4] | Potency [5] | Potency [6] | Potency [7] | Potency [8]

Cc1occc(=O)c1O[C@@H]1O[C@H](CO[C@@H]2OC[C@](O)(CO)[C@H]2O)[C@@H](O)[C@H](O)[C@H]1O
inactive: outcome [1] inactive [at 17.4 µM] | Potency [2] | Potency [3] | outcome [4] | Potency [5] | Potency [6] | Potency [7] | Potency [8]

COc1cc(CC2COC(c3ccc(OC4OC(CO)C(O)C(O)C4O)c(OC)c3)C2CO)ccc1O (stereo not drawn)
inactive: outcome [1] inactive [at 17.4 µM] | Potency [2] | Potency [3] | outcome [4] | Potency [5] | Potency [6] | Potency [7] | Potency [8]

O=C(O[C@H]1[C@H](Oc2ccc(O)cc2CO)O[C@H](CO)[C@@H](O)[C@@H]1O)c1ccccc1
inactive: outcome [1] inactive [at 17.4 µM] | Potency [2] | Potency [3] | outcome [4] | Potency [5] | Potency [6] | Potency [7] | Potency [8]

On1ncc(C2CCNCC2)c1-c1cccc(-c2ccccc2)c1
inactive: outcome [1] | Potency [2] | Potency [3] | outcome [4] | Potency [5] | Potency [6] | Potency [7] | Potency [8]

CC(=O)OC1CC(=O)C2(C)C3CC4=C(OC(C)CC4=O)OC3(C)CCC2C1(C)C (stereo not drawn)
inactive: outcome [1] inactive [at 17.4 µM] | Potency [2] | Potency [3] | outcome [4] | Potency [5] | Potency [6] | Potency [7] | Potency [8]

O=C(/C=C/c1ccc(O)c(O)c1)O[C@H]1[C@@H]2C=CO[C@@H](O[C@@H]3O[C@H](CO)[C@@H](O)[C@H](O)[C@H]3O)[C@@H]2[C@@]2(CO)O[C@@H]12
inactive: outcome [1] inactive [at 17.4 µM] | Potency [2] | Potency [3] | outcome [4] | Potency [5] | Potency [6] | Potency [7] | Potency [8]

O=C(O)c1cc(C(F)(F)F)ccc1N1CC[C@H](OCc2ccccn2)C1
inactive: outcome [1] | Potency [2] | Potency [3] | outcome [4] | Potency [5] | Potency [6] | Potency [7] | Potency [8]

Cc1ncc([N+](=O)[O-])n1C[C@H](O)CN1CCOCC1
inactive: outcome [1] | Potency [2] | Potency [3] | outcome [4] | Potency [5] | Potency [6] | Potency [7] | Potency [8]

COc1cc(O)cc(O[C@@H]2O[C@H](CO)[C@@H](O[C@@H]3OC[C@](O)(CO)[C@H]3O)[C@H](O)[C@H]2O)c1OC
inactive: outcome [1] inactive [at 17.4 µM] | Potency [2] | Potency [3] | outcome [4] | Potency [5] | Potency [6] | Potency [7] | Potency [8]

COc1c2cc(c(O)c1OC)CCCCC(O)CCc1ccc(O)c-2c1 (stereo not drawn)
inactive: outcome [1] | Potency [2] | Potency [3] | outcome [4] | Potency [5] | Potency [6] | Potency [7] | Potency [8]

CC1=C(C)C(=O)OC(C(C)C2C(O)CC3C4C5OC5C5(O)CC(OC6OC(CO)C(OC7OC(C)C(O)C(O)C7O)C(O)C6O)CC(O)C5(C)C4CCC32C)C1 (stereo not drawn)
inactive: outcome [1] inactive [at 17.4 µM] | Potency [2] | Potency [3] | outcome [4] | Potency [5] | Potency [6] | Potency [7] | Potency [8]

CC1=C(C(=O)OC2OC(COC3OC(CO)C(O)C(O)C3O)C(O)C(O)C2O)C(C)(C)CCC1 (stereo not drawn)
inactive: outcome [1] inactive [at 17.4 µM] | Potency [2] | Potency [3] | outcome [4] | Potency [5] | Potency [6] | Potency [7] | Potency [8]

CC/C=C\C(O)C(O)C1=C(C)C(=O)C2(O1)C(=O)NC(OC)(C(=O)c1ccccc1)C2O (stereo not drawn)
inactive: outcome [1] inactive [at 17.4 µM] | Potency [2] | Potency [3] | outcome [4] | Potency [5] | Potency [6] | Potency [7] | Potency [8]

CC(=O)NC(Cc1c[nH]c2ccccc(=O)c12)C(=O)O (stereo not drawn)
inactive: outcome [1] | Potency [2] | Potency [3] | outcome [4] | Potency [5] | Potency [6] | Potency [7] | Potency [8]

OC[C@@]1(O)CO[C@H](OC[C@H]2O[C@@H](OCCc3ccccc3)[C@H](O)[C@@H](O)[C@@H]2O)[C@@H]1O
inactive: outcome [1] inactive [at 17.4 µM] | Potency [2] | Potency [3] | outcome [4] | Potency [5] | Potency [6] | Potency [7] | Potency [8]

COC(=O)[C@]1(C)CCC[C@@]2(C)C(=O)CC[C@H]3C(=O)C=C(CC[C@@H]21)C3O (stereo partly drawn)
inactive: outcome [1] | Potency [2] | Potency [3] | outcome [4] | Potency [5] | Potency [6] | Potency [7] | Potency [8]

CC1(C)C2CC[C@]3(C)C(C(=O)C=C4[C@H]5C[C@@](C)(C(=O)O)CC[C@]5(C)CC[C@]43C)[C@@]2(C)CC[C@@H]1O (stereo partly drawn)
inactive: outcome [1] inactive [at 17.4 µM] | Potency [2] | Potency [3] | outcome [4] | Potency [5] | Potency [6] | Potency [7] | Potency [8]

C[C@@H]1CC[C@]2(C(=O)O[C@@H]3O[C@H](CO[C@@H]4O[C@H](CO)[C@@H](O)[C@H](O)[C@H]4O)[C@@H](O)[C@H](O)[C@H]3O)CC[C@]3(C)C(=CCC4[C@@]5(C)CC[C@H](O)[C@](C)(C(=O)O)C5CC[C@]43C)[C@@H]2[C@]1(C)O (stereo partly drawn)
inactive: outcome [1] inactive [at 9.27 µM] | activity change, negative = cytotoxicity [2] -1.83% [at 11.6 µM] | activity change, negative = cytotoxicity [3] 5.32% [at 11.6 µM] | activity change, negative = cytotoxicity [4] 3.63% [at 11.6 µM] | activity change, negative = cytotoxicity [5] 6.01% [at 11.6 µM] | activity change, negative = cytotoxicity [6] 4.82% [at 11.6 µM] | activity change, negative = cytotoxicity [7] 10.6% [at 11.6 µM] | activity change, negative = cytotoxicity [8] 0.0588% [at 11.6 µM]

COc1ccc(/C=C/C(=O)O[C@@H]2[C@@H](O)[C@@H](O)[C@H](O[C@H]3[C@@H]4C=CO[C@@H](O[C@@H]5O[C@H](CO)[C@@H](O)[C@H](O)[C@H]5O)[C@@H]4[C@@]4(CO)O[C@@H]34)O[C@H]2C)cc1
inactive: outcome [1] inactive [at 17.4 µM] | Potency [2] | Potency [3] | outcome [4] | Potency [5] | Potency [6] | Potency [7] | Potency [8]

COC(=O)C(CC1(OC(=O)C(C)C)c2ccccc2N2C(=O)C(C)(C)N(O)C21)n1cnc2ccccc2c1=O (stereo not drawn)
inactive: outcome [1] inactive [at 17.4 µM] | Potency [2] | Potency [3] | outcome [4] | Potency [5] | Potency [6] | Potency [7] | Potency [8]

Fc1ccc(-c2c3cccc(C(F)(F)F)c3nn2Cc2ccc(F)cc2Cl)cc1
inactive: outcome [1] | Potency [2] | Potency [3] | outcome [4] | Potency [5] | Potency [6] | Potency [7] | Potency [8]

C=C1CC[C@@H]2[C@](C)(CO)[C@H](O[C@@H]3O[C@H](CO)[C@@H](O)[C@H](O)[C@H]3O)CC[C@@]2(C)[C@@H]1C/C=C1/C(=O)OC[C@H]1O
inactive: outcome [1] inactive [at 17.4 µM] | Potency [2] | Potency [3] | outcome [4] | Potency [5] | Potency [6] | Potency [7] | Potency [8]

O=C(Nc1ccn(Cc2c(F)cccc2C(F)(F)F)n1)c1c(F)cccc1F
inactive: outcome [1] inactive [at 9.27 µM] | activity change, negative = cytotoxicity [2] 3.35% [at 11.6 µM] | activity change, negative = cytotoxicity [3] 17% [at 11.6 µM] | activity change, negative = cytotoxicity [4] 7.64% [at 11.6 µM] | activity change, negative = cytotoxicity [5] 0.101% [at 11.6 µM] | activity change, negative = cytotoxicity [6] 13% [at 11.6 µM] | activity change, negative = cytotoxicity [7] -2.96% [at 11.6 µM] | activity change, negative = cytotoxicity [8] 9.68% [at 11.6 µM]

COc1ccnc2[nH]cc(C(=O)C(=O)N3CCN(C(=O)c4ccccc4)CC3C)c12 (stereo not drawn)
inactive: outcome [1] | Potency [2] | Potency [3] | outcome [4] | Potency [5] | Potency [6] | Potency [7] | Potency [8]

O=C(OCC(O)CO[C@@H]1O[C@H](C(=O)O)[C@@H](O)[C@H](O)[C@H]1O)c1ccccc1 (stereo partly drawn)
inactive: outcome [1] | Potency [2] | Potency [3] | outcome [4] | Potency [5] | Potency [6] | Potency [7] | Potency [8]

CC(C)=CCC[C@](C)(O[C@@H]1O[C@H](CO[C@@H]2O[C@@H](CO)[C@H](O)[C@H]2O[C@@H]2OC[C@@H](O)[C@H](O)[C@H]2O)[C@@H](O)[C@H](O)[C@H]1O)[C@H]1CC[C@]2(C)[C@@H]1[C@H](O)CC1[C@@]3(C)CC[C@H](O[C@@H]4O[C@H](CO)[C@@H](O)[C@H](O)[C@H]4O[C@@H]4O[C@H](CO)[C@@H](O)[C@H](O)[C@H]4O)C(C)(C)C3CC[C@]12C (stereo partly drawn)
inactive: outcome [1] inactive [at 9.27 µM] | activity change, negative = cytotoxicity [2] 7.16% [at 6.55 µM] | activity change, negative = cytotoxicity [3] 9.01% [at 6.55 µM] | activity change, negative = cytotoxicity [4] 10.9% [at 6.55 µM] | activity change, negative = cytotoxicity [5] 4.94% [at 6.55 µM] | activity change, negative = cytotoxicity [6] -1.43% [at 6.55 µM] | activity change, negative = cytotoxicity [7] 2.28% [at 6.55 µM] | activity change, negative = cytotoxicity [8] 5.39% [at 6.55 µM]

Reference: PubChem BioAssay (NCATS)
